Source: PubChem (National Center for Advancing Translational Sciences (NCATS))
12-LOX inh = blocks human arachidonate 12S-lipoxygenase. P18054. purified 12hLO, xylenol orange hydroperoxide absorbance. Potency, µM (series often up to 108 µM), for inactives: at the top dose activity change, negative = inhibition, most hits filed as inhibitors. actives 1.1% (n = 580,000). AID 1671190
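Purified human 12hLO at 150 nM in 25 mM Hepes, 0.01% Triton X-100, pH 7.0, preincubated 15 min at room temperature with compound. Reaction started with 40 uM arachidonic acid, 30 min at room temperature. Hydroperoxide measured by Fe-xylenol orange, 573/405 nm absorbance ratio.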
VP16 counter = Gal4-VP16 reporter inhibition counter-screen; AID 2546; actives 3.5% (n = 310,000); Potency, µM (series often up to 53.6 µM), inactives show at the top dose activity, negative = inhibition, actives largely listed as inhibitors; Drosophila S2 Gal4-VP16 UAS-luciferase, luminescence, 20 h;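 also: Gal4-VP16 expression switched on by copper sulfate through the metallothionein promoter; nearly all actives have a fitted effect of over 50% in size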
DT40 TDP1 no CPT = qHTS for Inhibitors of human tyrosyl-DNA phosphodiesterase 1 (TDP1): qHTS in cells in absence of CPT; DT40 Tdp1-/- hTDP1 cells, no CPT, ATP luminescence, 48 h; Potency, µM (top dose mostly 46.2 µM), for the others: at the highest dose activity change, negative = growth inhibition, hits mostly inhibitors; actives 15% (n = 420,000); also: nearly all actives have a fitted effect of over 55% in size
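Camptothecin absent (DMSO only). Human TDP1-complemented DT40 knockout cells, 400 cells/well, 37 °C for minimum 48 hr; ATP measured via CellTiter-Glo, 30 min dark incubation, luminescence.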
ELG1 repair inh = inhibitors of ELG1-dependent DNA repair in HEK293T cells; HEK293T ELG1-luciferase reporter, luminescence, 16 h; DNA damage induced by 5-fluorouridine; Potency, µM (doses to about 46.1 µM), for the others: at the top dose activity change, negative = inhibition, usual class: inhibitors; actives 2.3% (n = 330,000); AID 504467; also: nearly all actives have a fitted effect of over 55% in size
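DMSO vehicle served as the neutral condition. Each well held 2,000 cells given 5-fluorouridine plus compound; after 16 hr at 37 °C/5% CO2, ONE-Glo was added and luciferase measured 30 min later.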
RORgamma inh = ROR gamma (mouse) transcription inhibition; P51450; Drosophila S2 Gal4-RORgamma UAS-luciferase reporter, 20 h; Potency, µM (series often up to 53.6 µM), for inactives: at the highest dose activity change, negative = inhibition, hits mostly inhibitors; actives 5.4% (n = 310,000); AID 2551; also: nearly all actives have a fitted effect of over 60% in size
Target sequence (P51450 whole entry, looked up, the tested form may be a part): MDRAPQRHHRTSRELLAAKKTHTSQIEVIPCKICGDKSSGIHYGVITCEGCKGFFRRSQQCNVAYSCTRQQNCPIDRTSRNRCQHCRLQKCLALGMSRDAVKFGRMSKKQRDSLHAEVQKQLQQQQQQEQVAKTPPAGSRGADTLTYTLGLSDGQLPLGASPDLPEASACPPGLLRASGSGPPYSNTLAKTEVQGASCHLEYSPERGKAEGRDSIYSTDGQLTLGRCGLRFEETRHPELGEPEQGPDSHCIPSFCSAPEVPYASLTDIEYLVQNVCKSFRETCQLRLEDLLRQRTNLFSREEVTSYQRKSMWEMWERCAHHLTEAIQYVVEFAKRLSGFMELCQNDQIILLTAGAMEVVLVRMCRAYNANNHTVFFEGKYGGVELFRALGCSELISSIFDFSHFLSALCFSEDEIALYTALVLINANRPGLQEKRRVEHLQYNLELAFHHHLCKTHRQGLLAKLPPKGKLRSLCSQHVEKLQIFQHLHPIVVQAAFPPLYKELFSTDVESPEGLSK
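Luciferase reporter read in Schneider cells carrying Gal4-RORγ (mouse) and UAS-Photinus luciferase; cells given compound 1 h before 700 uM copper sulfate induction, then incubated 20 h at ambient temperature.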
TDP1 cell CPT = DT40-hTDP1 cell growth loss with CPT | AID 686979 | Potency, µM (doses to about 46.2 µM), inactives show at the top dose activity change, negative = growth inhibition, actives largely listed as inhibitors | actives 12% (n = 420,000) | chicken DT40 Tdp1-/-;hTDP1 cells + 20 nM CPT, ATP luminescence, 48 h; also: nearly all actives have a fitted effect of over 55% in size
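Chicken DT40 Tdp1-/- cells stably complemented with human TDP1 were seeded at 400 cells/well in medium containing 20 nM camptothecin, exposed to pin-transferred compounds, and grown at 37 °C for at least 48 hr. Viability was read as ATP luminescence.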
The depositor's hits bear a star; u = inconclusive; x = not tested or not shown; [ ] = remark or other dose. A selection: hits, their analogues and other compounds. The true share with any hit is near 15%. Calls follow the shape of the dose curve; as a rule, active = well fitted curve in the direction sought with a large enough effect; inconclusive = small, poorly fitted or top-dose-only effect, or another doubt; inactive = no such curve, though single readings can be large; an effect the other way counts as inactive or inconclusive. % is scaled to controls: 0 for no effect and ±100 for the full control effect; potency is read from the fitted curve at half-maximal effect.

SMILES | 12-LOX inh | VP16 counter | DT40 TDP1 no CPT | ELG1 repair inh | RORgamma inh | TDP1 cell CPT
Cc1ccc(-n2cc(CN3CCN(C(=O)c4ncn[nH]4)CC3)c(-c3ccc(F)cc3)n2)cc1 | 6% | 2% | 23µM* | 21µM* | -4% | u
COc1ccc2cnn(CC(=O)Nc3cccc4ccccc34)c(=O)c2c1OC | -4% | x | x | x | x | x
O=C(CCC1CCCCC1)Nc1nccs1 | -2% | -2% | -18% | 16% | 18µM* | -16%
Cc1noc([C@H]2CCN(C(=O)c3ccc4ccccc4n3)C[C@H]2NC(=O)C2CC2)n1 | 18% | x | x | x | x | x
CCOC(=O)[C@]12CCCC=C1N(CCC1=CCCCC1)C(=O)[C@H](CC(=O)NCc1cccs1)C2 | u | x | 21µM* | x | x | u
CC(C)NS(=O)(=O)c1ccc(OCC(=O)N2CCN(c3ccccc3F)CC2)cc1 | 0% | x | 15µM* | x | x | u
CC1(C(=O)NCc2cccc(C(F)(F)F)c2)CCN1C1Cc2ccccc2C1 (centres undefined) | 0% | x | 21µM* | x | x | u
CSc1nc(Nc2ccc(Cl)cc2)c(C#N)c(=O)[nH]1 | 6.3µM* | -4% | 17% | 2% | 13%[1.91 µM] | 1%
O=C(C1CCCCCC1)N1CCC(n2cc(C3CCCCC3)nn2)CC1 | 19% | x | x | x | x | x
CCNC(=O)C1(C)CCN(Cc2csc(-c3ccccc3)n2)C1 (centres undefined) | 0% | x | 12µM* | x | x | u
O=C(CSc1ccc(-c2ccccn2)nn1)c1ccc([N+](=O)[O-])cc1 | -13% | u | u | 16% | 4.5µM* | u
CN1CCN(C(=S)Nc2cccc(Cl)c2)CC1 | 8% | 3% | 5% | 21% | -17% | -4%
COc1ccccc1N1CCN(C(CNS(=O)(=O)c2ccccc2)c2cccnc2)CC1 (centres undefined) | x | 13% | 18µM* | -16% | 22% | 23µM*
OC[C@@H]1CN(Cc2ccc3c(c2)OCO3)C[C@H](n2cnc3c(NC4CC4)ncnc32)O1 | -13% | x | 21µM* | x | x | u
COCCCn1c(SCC(=O)Nc2ccc(F)cc2)nc2c(sc3ccccc32)c1=O | 0% | x | 5.8µM* | x | x | 15µM*
Cc1ccc(CN2CC(=O)N3[C@H]4c5cc(Cl)ccc5OC[C@@H]4[C@H](c4ccccc4)[C@]3(C)C2=O)cc1 | 1% | x | u | -3% | x | u
CCC(C)Sc1ccc([C@H]2N[C@@](Cc3ccccc3)(C(=O)OC)[C@H]3C(=O)N(CC)C(=O)[C@@H]23)cc1 (some centres undefined) | -11% | x | 21µM* | u | x | u
COc1cccc(CNCC2(COc3ccccc3)C[C@@H](O)[C@@H](O)C2)c1 (some centres undefined) | -7%[176 µM] | x | x | x | x | x
COc1cccc([S+](=O)([O-])N2CCC(C(=O)O)(c3ccccc3)CC2)c1 | 0%[6.33 µM] | x | x | x | x | x
COc1ccccc1OCC(=O)N1CC[C@@](O)(C2CCOCC2)[C@H](C)C1 | 35% | x | x | x | x | x
CC(=O)c1cccc(NC(=O)c2ccc(S(=O)(=O)N3CCCCC3)cc2)c1 | 4% | -1% | 18µM* | u | -8% | 23µM*
CCOC(=O)Nc1ccc2c(c1)N(C(=O)CCN(C)C)c1ccccc1S2 | u | -10% | -19% | -3% | -4% | -11%
CC1=C(C(=O)N2CCCCCC2)CC(CC(=O)NCCCN(C)C)C(=O)N1Cc1ccc(C(C)(C)C)cc1 (centres undefined) | -2% | x | u | x | x | 8.3µM*
Oc1ccc(N=Nc2ccccc2-c2nn[nH]n2)c(O)c1 | u | -17% | -19% | 1% | 16µM* | -11%
CNC(=O)[C@H]1C[C@H](Oc2cccnc2)CN1C(=O)NCc1ccc(F)cc1 | 19% | x | x | x | x | x
SMILES | 12-LOX inh | VP16 counter | DT40 TDP1 no CPT | ELG1 repair inh | RORgamma inh | TDP1 cell CPT
CCC(CO)Oc1cc(NCc2ccccc2OC)c2ncn(C(C)C)c2c1 (centres undefined) | -16% | x | u | u | x | u
O=C(Nc1ccc2[nH]cc(C(C(=O)O)N3CCCC3)c2c1)c1ccccc1 (centres undefined) | -22% | x | x | x | x | x
CC(C)CCn1cnc2c1c(=O)n(CC(=O)NCC1CCCO1)c(=O)n2Cc1ccccc1 (centres undefined) | 15% | x | x | x | x | x
CCN(C(=O)COC(=O)CCC(=O)c1ccc(Cl)cc1)c1c(N)n(Cc2ccccc2)c(=O)[nH]c1=O | 154% | x | 23µM* | x | x | 18µM*
CC(=O)c1ccc(NC(=O)CCc2c(C)nc3c(c2C)c(=O)n(C)c(=O)n3C)cc1 | -17% | x | u | x | x | -10%
C[C@H](CO)N1C[C@H](C)[C@@H](CN(C)Cc2ccc(-c3ccccc3)cc2)Oc2c(NS(=O)(=O)c3ccccc3)cccc2C1=O | 0% | x | 18µM* | -2% | x | 21µM*
Cc1cc(C(=O)NCCC(c2ccccc2)c2ccccc2)c(C)o1 | -26% | 12% | u | 3% | -29% | 18µM*
COc1ccc(OC)c(-n2c(-c3cccc(C)c3)n[nH]c2=S)c1 | 35µM* | -29% | u | -3% | 2.5µM* | 6%
Cc1c(C(=O)NCCCN2CCCC2=O)oc2ccc(S(=O)(=O)N3CCOCC3)cc12 | -12% | 12% | -17% | 1% | 6% | -13%
CCN(CC)S(=O)(=O)c1cc(OC)ccc1N=Nc1ccc(O)c2ncccc12 | 25% | 1.3µM* | u | u | 1.3µM* | 7.3µM*
O=C(CNC(=O)c1nc[nH]c1C(=O)NCC(=O)OCc1ccccc1)OCc1ccccc1 | -1% | u | -26% | -2% | -39% | -6%
O=C(NCC1CCCO1)c1ccc(Cn2c(SCc3ccc(F)cc3)nc3cccnc32)cc1 (centres undefined) | 6% | x | x | x | x | x
CCNC(=O)N1CCc2nc(OCCOC)ccc2C1 | 53% | x | x | x | x | x
O=C(C1CCC1)N1CCN(C2CCN(Cc3ccccn3)C2=O)CC1 (centres undefined) | 75% | x | x | x | x | x
COc1cccc(CNC(=O)c2ccccc2NC(=O)C2=C(C)OCCS2)c1OC | 14% | -13% | 12µM* | 12µM* | 10% | 18µM*
CCN(CC(=O)Nc1ccc2c(c1)OCCO2)C(=O)c1cc(Cl)nc2ccccc12 | -6% | x | -34% | -2% | x | -5%
O=C(O)C(=Cc1ccnc2ccccc12)C(=O)O | u | x | -13% | x | x | -15%
CCCCOc1ccc(C(=O)NCC(c2ccc(Cl)cc2)N2CCOCC2)cc1 (centres undefined) | 6% | x | 21µM* | x | x | 15µM*
